# From PubChem BioAssay (EPA / NIEHS)
# Values joined by “and” are separate entries in the source; they are usually repeats but may differ in a detail not shown here. Equal entries are not always repeated. Records with an inconclusive call do not appear. Active and inactive are the calls of the source. How the source made its calls: active means hit-call score of the fitted dose curve at least 0.9, where 1 is the maximum; inconclusive means response in the unintended direction; inactive means score below 0.9.
# Key:
# [1] = molecular target: human Norepinephrine Transporter (NET), SLC6A2 (gene 6530) (UniProt P23975); test: NVS_TR_hNET: NovaScreen (NVS) Transporter Assay for human Norepinephrine Transporter (NET) (AID 2283377);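 further: cell-free membrane protein extracted from CHO cells expressing human NET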;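 on AC50: displacement of radioligand from human NET seen as loss of scintillation signal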
# Sequence of human Norepinephrine Transporter (NET), SLC6A2 (gene 6530) (P23975 whole entry, looked up): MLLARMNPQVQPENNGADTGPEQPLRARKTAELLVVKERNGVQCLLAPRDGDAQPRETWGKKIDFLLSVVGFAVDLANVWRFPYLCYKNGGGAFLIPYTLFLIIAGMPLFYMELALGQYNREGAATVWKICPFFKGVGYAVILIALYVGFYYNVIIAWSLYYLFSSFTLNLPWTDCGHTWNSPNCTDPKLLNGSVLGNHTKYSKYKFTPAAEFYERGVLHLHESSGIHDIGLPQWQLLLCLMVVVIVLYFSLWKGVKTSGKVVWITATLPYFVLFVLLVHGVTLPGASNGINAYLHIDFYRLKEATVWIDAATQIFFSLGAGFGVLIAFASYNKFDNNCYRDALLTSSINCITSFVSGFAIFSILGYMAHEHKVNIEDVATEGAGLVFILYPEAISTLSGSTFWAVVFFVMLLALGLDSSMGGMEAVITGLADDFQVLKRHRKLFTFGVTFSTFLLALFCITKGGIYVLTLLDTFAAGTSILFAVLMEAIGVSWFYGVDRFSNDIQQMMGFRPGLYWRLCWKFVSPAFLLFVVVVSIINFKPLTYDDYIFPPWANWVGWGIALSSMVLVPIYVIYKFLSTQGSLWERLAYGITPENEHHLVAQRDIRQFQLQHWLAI
# How it was run: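 Scintillation counts of filter-retained radioligand served as the readout, taken 1 h post-dosing in a cell-free CHO-derived system. Test chemicals ran first at 25 uM in duplicate; confirmed hits were retested across concentrations.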
# [2] = molecular target: Peroxisome proliferator-activated receptor gamma (Homo sapiens) (UniProt P37231); test: NVS_NR_hPPARg: NovaScreen (NVS) Nuclear Receptor Binding Assay for human Peroxisome Proliferator-activated Receptor gamma (PPARg) (AID 2283370)
# Sequence of Peroxisome proliferator-activated receptor gamma (Homo sapiens) (P37231 whole entry, looked up): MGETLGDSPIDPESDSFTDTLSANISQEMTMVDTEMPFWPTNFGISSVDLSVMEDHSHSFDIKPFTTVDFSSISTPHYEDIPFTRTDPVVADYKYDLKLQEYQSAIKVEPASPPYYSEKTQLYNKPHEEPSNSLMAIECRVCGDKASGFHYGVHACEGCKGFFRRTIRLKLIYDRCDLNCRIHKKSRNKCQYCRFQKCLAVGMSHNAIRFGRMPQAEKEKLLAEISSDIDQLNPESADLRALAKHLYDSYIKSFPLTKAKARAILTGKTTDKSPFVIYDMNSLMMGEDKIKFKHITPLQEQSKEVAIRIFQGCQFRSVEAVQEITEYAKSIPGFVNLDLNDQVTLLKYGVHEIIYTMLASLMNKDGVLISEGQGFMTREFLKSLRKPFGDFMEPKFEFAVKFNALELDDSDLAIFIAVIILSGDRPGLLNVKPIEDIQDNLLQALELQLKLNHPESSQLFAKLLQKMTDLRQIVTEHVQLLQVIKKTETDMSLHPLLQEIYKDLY
# How it was run: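 Fluorescence polarization readout of ligand binding to extracted human PPARg, measured at 2 h. Duplicate single-point screen at 25 uM, then concentration-series retesting; activity defined as signal loss versus DMSO.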
# [3] = molecular target: human Dopamine Transporter (DAT), SLC6A3 (gene 6531) (UniProt Q01959); test: NVS_TR_hDAT: NovaScreen (NVS) Transporter Assay for human Dopamine Transporter (DAT) (AID 2283374);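 further: activity means loss of bound radioligand signal relative to DMSO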
# Sequence of human Dopamine Transporter (DAT), SLC6A3 (gene 6531) (Q01959 whole entry, looked up): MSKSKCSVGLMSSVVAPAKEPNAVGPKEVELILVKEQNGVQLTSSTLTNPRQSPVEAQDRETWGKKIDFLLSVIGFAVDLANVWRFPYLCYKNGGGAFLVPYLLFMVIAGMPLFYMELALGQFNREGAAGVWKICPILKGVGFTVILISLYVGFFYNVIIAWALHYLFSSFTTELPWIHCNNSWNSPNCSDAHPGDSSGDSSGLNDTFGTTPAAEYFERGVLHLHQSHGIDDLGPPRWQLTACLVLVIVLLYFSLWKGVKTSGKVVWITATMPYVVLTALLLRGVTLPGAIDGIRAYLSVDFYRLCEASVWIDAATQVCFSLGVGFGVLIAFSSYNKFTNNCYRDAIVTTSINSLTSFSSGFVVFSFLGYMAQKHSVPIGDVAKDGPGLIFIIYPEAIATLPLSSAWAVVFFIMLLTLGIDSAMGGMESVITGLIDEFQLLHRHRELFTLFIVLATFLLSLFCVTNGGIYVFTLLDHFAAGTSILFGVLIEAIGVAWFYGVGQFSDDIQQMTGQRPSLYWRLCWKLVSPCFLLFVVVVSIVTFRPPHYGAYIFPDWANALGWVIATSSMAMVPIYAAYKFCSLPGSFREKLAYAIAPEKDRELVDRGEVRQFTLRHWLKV
# How it was run: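 Test chemicals were first screened in duplicate at 25 uM, with actives retested as concentration series. Displacement of a specific radioligand from cell-free human dopamine transporter was measured after 1 h by filtration and scintillation counting.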
# [4] = molecular target: human Serotonin Transporter (SERT), SLC6A4 (gene 6532) (UniProt P31645); test: NVS_TR_hSERT: NovaScreen (NVS) Transporter Assay for human Serotonin Transporter (SERT) (AID 2283372)
# Sequence of human Serotonin Transporter (SERT), SLC6A4 (gene 6532) (P31645 whole entry, looked up): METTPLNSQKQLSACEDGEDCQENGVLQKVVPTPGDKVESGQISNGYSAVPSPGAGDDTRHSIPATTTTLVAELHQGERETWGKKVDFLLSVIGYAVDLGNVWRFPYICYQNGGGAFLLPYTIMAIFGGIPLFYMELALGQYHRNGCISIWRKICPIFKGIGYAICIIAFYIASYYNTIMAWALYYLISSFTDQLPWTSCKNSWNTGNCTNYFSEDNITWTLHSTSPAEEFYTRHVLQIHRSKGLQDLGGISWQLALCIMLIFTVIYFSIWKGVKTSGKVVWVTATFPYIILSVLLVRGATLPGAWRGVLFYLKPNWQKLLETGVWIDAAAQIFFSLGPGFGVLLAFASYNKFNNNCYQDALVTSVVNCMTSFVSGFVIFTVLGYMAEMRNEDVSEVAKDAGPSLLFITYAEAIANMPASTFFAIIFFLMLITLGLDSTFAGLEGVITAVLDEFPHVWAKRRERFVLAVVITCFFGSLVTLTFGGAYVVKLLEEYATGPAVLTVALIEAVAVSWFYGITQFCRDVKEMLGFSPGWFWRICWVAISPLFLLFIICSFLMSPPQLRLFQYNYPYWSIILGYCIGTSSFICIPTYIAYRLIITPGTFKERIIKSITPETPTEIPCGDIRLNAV
# How it was run: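 Radioligand binding to native SERT in human platelet membranes, read by filter-based scintillation counting 1 h after dosing. Primary screen in duplicate at 25 uM; actives followed up in concentration series; loss of signal versus DMSO baseline.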
# [5] = molecular target: rat Serotonin Transporter (SERT), Slc6a4 (gene 25553) (UniProt P31652); test: NVS_TR_rSERT: NovaScreen (NVS) Transporter Assay for rat Serotonin Transporter (SERT) (AID 2283375)
# Sequence of rat Serotonin Transporter (SERT), Slc6a4 (gene 25553) (P31652 whole entry, looked up): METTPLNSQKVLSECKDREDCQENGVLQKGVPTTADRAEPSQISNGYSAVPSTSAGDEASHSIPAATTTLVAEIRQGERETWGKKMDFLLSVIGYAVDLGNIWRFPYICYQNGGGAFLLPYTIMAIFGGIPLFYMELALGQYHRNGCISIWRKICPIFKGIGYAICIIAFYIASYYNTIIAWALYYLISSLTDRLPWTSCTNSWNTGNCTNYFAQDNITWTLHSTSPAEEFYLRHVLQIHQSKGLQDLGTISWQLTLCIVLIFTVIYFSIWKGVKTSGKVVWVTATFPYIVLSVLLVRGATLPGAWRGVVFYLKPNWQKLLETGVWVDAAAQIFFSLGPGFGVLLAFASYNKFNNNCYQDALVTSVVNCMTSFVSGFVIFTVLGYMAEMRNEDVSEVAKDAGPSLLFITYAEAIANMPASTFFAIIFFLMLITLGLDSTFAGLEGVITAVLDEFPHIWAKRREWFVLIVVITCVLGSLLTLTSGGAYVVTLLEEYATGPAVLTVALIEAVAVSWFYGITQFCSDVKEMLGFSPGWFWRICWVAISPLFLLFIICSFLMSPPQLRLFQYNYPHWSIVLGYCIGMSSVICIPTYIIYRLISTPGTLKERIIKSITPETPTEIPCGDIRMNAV
# How it was run: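 Radioligand binding with competitive displacement on rat forebrain membrane preparations, counted by filtration and scintillation after 1 h. Primary single-point duplicates at 25 uM; active chemicals followed up in concentration-response. DMSO served as baseline.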
# [6] = test system: guinea pig Dopamine Transporter (DAT), gene 100714898; test: NVS_TR_gDAT: NovaScreen (NVS) Transporter Assay for guinea pig Dopamine Transporter (DAT) (AID 2283369);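 further: active compounds lower bound radioligand signal relative to DMSO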
# How it was run: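 Radioligand displacement on membranes from guinea pig striatum, 2 h exposure, bound label counted by filtration and scintillation. Tested at 25 uM in duplicate, then actives in concentration series to 50 uM; DMSO as negative control.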
# [7] = molecular target: mouse Estrogen Receptor alpha (Era), Esr1 (gene 13982) (UniProt P19785); test: NVS_NR_mERa: NovaScreen (NVS) Nuclear Receptor Binding Assay for mouse Estrogen Receptor alpha (Era) (AID 2283378);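 further: hit means loss of bound radioligand signal relative to DMSO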
# Sequence of mouse Estrogen Receptor alpha (Era), Esr1 (gene 13982) (P19785 whole entry, looked up): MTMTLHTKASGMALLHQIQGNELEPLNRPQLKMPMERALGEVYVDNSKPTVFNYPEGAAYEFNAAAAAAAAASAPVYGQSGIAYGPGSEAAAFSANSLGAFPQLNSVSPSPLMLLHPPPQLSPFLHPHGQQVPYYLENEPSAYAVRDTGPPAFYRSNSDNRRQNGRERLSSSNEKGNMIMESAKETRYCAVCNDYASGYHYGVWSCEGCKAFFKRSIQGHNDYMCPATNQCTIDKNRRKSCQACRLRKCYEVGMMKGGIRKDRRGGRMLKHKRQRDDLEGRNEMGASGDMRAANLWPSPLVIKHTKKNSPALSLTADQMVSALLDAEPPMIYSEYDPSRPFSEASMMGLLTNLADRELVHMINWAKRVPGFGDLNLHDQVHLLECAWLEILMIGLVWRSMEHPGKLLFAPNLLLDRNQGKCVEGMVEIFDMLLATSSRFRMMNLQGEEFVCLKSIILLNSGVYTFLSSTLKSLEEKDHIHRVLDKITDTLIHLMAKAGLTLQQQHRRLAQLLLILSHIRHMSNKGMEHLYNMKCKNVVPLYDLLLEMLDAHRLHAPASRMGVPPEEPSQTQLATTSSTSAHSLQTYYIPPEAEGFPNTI
# How it was run: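 Filter radiodetection of radioligand displacement from extracted receptor protein, measured 18 h post-dose. Single 25 uM concentration in duplicate initially, with concentration-series follow-up. Binding loss fitted relative to DMSO.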
# [8] = molecular target: Norway rat Vesicular Monoamine Transporter (VMAT2), neurotransmitter transporter, Slc18a2 (gene 25549) (UniProt Q01827); test: NVS_TR_rVMAT2: NovaScreen (NVS) Transporter Assay for Norway rat Vesicular Monoamine Transporter (VMAT2), neurotransmitter transporter (AID 2283376);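 further: actives lower the bound radioligand signal below the DMSO level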
# Sequence of Norway rat Vesicular Monoamine Transporter (VMAT2), neurotransmitter transporter, Slc18a2 (gene 25549) (Q01827 whole entry, looked up): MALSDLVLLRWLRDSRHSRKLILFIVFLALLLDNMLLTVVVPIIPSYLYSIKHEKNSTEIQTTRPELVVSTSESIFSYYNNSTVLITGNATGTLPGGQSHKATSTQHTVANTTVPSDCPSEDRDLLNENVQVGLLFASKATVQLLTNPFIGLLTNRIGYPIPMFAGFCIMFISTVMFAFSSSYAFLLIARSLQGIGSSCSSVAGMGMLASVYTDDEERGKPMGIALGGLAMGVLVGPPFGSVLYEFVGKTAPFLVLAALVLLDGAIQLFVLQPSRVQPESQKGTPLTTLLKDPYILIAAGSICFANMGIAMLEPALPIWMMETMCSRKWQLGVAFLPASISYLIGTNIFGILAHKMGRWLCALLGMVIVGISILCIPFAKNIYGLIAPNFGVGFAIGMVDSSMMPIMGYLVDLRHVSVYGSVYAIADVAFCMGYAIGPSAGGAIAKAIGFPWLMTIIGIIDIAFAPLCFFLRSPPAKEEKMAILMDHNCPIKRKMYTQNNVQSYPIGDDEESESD
# How it was run: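 Tissue: rat forebrain extract. Format: competitive radioligand binding, cell-free. Timepoint: 1 h. Readout: filter radiodetection/scintillation. Screen: 25 uM in duplicate, then concentration series for actives. Baseline: DMSO.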
smiles,measurement,setting,value
N#CN,AC50,[1],13 µM (active)
CC1(c2ccc(Oc3ccccc3)cc2)OC(=O)N(Nc2ccccc2)C1=O (stereo unspecified),outcome,[2],inactive
CC[C@H](C)[C@H]1O[C@]2(C=C[C@@H]1C)C[C@@H]1C[C@@H](C/C=C(\C)[C@@H](O[C@H]3C[C@H](OC)[C@@H](O[C@H]4C[C@H](OC)[C@@H](O)[C@H](C)O4)[C@H](C)O3)[C@@H](C)/C=C/C=C3\CO[C@@H]4[C@H](O)C(C)=C[C@@H](C(=O)O1)[C@]34O)O2 (tested in a mixture with another compound),outcome,[2],inactive
same,AC50,[3],11.3 µM (active)
same,AC50,[1],5.03 µM (active)
N#Cc1c(Cl)c(Cl)c(Cl)c(C#N)c1Cl,AC50,[2],0.495 µM (active)
same,outcome,[4],inactive
same,AC50,[5],8.2 µM (active)
COc1nn(CSP(=S)(OC)OC)c(=O)s1,outcome,[2],inactive
CC(C)(C)C(O)C(Oc1ccc(Cl)cc1)n1cncn1 (stereo unspecified),AC50,[6],1.08 µM (active) and 1.75 µM (active) and 869 nM (active)
same,outcome,[2],inactive
COC(=O)c1ccccc1CS(=O)(=O)NC(=O)Nc1nc(OC)cc(OC)n1,outcome,[2],inactive
COP(=O)(OC)OC=C(Cl)Cl,AC50,[2],6.97 µM (active)
CNC(=O)CSP(=S)(OC)OC,outcome,[2],inactive
CCCN(CCC)c1c([N+](=O)[O-])cc(C(F)(F)F)cc1[N+](=O)[O-],outcome,[6],inactive
same,AC50,[3],25 µM (active)
O=[N+]([O-])/N=C1\NCCN1Cc1ccc(Cl)nc1,outcome,[2],inactive
ClC1C(Cl)C(Cl)C(Cl)C(Cl)C1Cl (stereo unspecified),AC50,[6],9.83 µM (active) and 3.74 µM (active)
same,AC50,[3],5.04 µM (active) and 18.5 µM (active) and 14.4 µM (active)
O=C1c2ccccc2C(=O)N1SC(Cl)(Cl)Cl,outcome,[2],inactive
COP(=S)(OC)Oc1ccc([N+](=O)[O-])cc1,AC50,[6],20.1 µM (active)
same,AC50,[4],11.3 µM (active)
same,AC50,[3],25 µM (active)
same,AC50,[5],12.6 µM (active)
same,outcome,[7],inactive
CC(C)N(C(=O)COc1nnc(C(F)(F)F)s1)c1ccc(F)cc1,AC50,[4],7.81 µM (active)
same,AC50,[3],13.6 µM (active)
same,AC50,[5],8.58 µM (active)
CCC(C)(C)C(=O)OC1=C(c2ccc(Cl)cc2Cl)C(=O)OC12CCCCC2,outcome,[3],inactive
O=C(O)CCCOc1ccc(Cl)cc1Cl,outcome,[2],inactive
CC(C)(C)C(O)/C(=C\c1ccc(Cl)cc1Cl)n1cncn1 (stereo unspecified),outcome,[2],inactive
CCC(C)Nc1c([N+](=O)[O-])cc(C(C)(C)C)cc1[N+](=O)[O-] (stereo unspecified),outcome,[2],inactive
same,AC50,[3],8.98 µM (active)
O=S(=O)(O)C(F)(F)C(F)(F)C(F)(F)C(F)(F)C(F)(F)C(F)(F)C(F)(F)C(F)(F)F,AC50,[2],16.9 µM (active) [middle of 6 runs]
same,outcome,[1],inactive
CCOc1nc(NC)nc(NC(=O)NS(=O)(=O)c2ccccc2C(=O)OC)n1,outcome,[2],inactive
O=[N+]([O-])c1c(Cl)c(Cl)c(Cl)c(Cl)c1Cl,AC50,[2],38.1 µM (active)
CC(C)OC(=O)Nc1cccc(Cl)c1,outcome,[6],inactive
same,AC50,[3],16.3 µM (active)
same,AC50,[1],6.63 µM (active)
O=C(Nc1ccccc1)Nc1cnns1,AC50,[8],5.31 µM (active)
